Data published in PubChem BioAssay AID1159580 (chemical genetic matrix, 2015).
About 2,000 (36%) of roughly 5,500 compounds were called active. Not shown: some 18% with an inconclusive outcome. No stated cut-off is given here; in the data, active means normalized growth mostly below about 0.91 (no sharp cut-off); inconclusive means no clear call, values can overlap the other calls; inactive means mostly above about 0.92. The list shows a part of the results.

Assay: chemical genetic growth profiling, strain panel (AID 1159580);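 further: tested at 20 µM; growth read once vehicle control cultures reached saturation at 30 °C; 1 = growth at the plate median or of vehicle wells; lower values mean less growth of the strain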
Details: S. cerevisiae deletion strains, growth OD

Measured: normalized growth

CCCC[C@@H](CC)COC(=O)c1ccccc1O
inactive: locus YHR030C, strain SLT2, hits give low values 0.979 | locus YHR079C, strain IRE1, hits give low values 0.99 | locus YJL095W, strain BCK1, hits give low values 1.02 | locus YJR066W, strain TOR1, hits give low values 0.938 | locus YLR113W, strain HOG1, hits give low values 0.974 | locus YNL183C, strain NPR1, hits give low values 0.958 | locus YOR231W, strain MKK1, hits give low values 0.984 | locus YPL256C, strain CLN2, hits give low values 0.994
